Results as given in PubChem BioAssay AID720641 (ICCB-Longwood Screening Facility, Harvard Medical School, 2013).
The whole screen tested about 170,000 compounds, of which about 900 (0.53%) were called active. This is one part of a sample in which actives are shown more often than they occur.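 How the source made its calls: active means relative growth at most 50% at the other temperature and 20+ points below 30 °C, or under 10% at both; inactive means the rest, inconclusive results apart.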

Assay: S. aureus growth inhibition at 42 and 30 °C, primary screen, LtaS inhibitor project, RN4220, two temperatures (AID 720641)
Conditions: OD600, 20 h, 42 °C, stronger effect = lower value

| SMILES | relative growth | relative growth (measured here: growth at 30 °C) |
| --- | --- | --- |
| CC(=O)Oc1ccc2occ(C(=O)c3cc4ccccc4o3)c2c1 | 89.3% (inactive) | 86.2% |
| N#Cc1c(-c2ccco2)cc(C2CC2)nc1SCC(=O)c1ccc(Br)cc1 | 82.6% (inactive) | 76.7% |
| CC(C)C(C(=O)O)n1c(=S)[nH]c2ccccc2c1=O (stereo not given) | 77.7% (inactive) | 94.8% |
| Cc1ccc(CNCc2cccn2-c2sc(C)c(C)c2C(=O)O)cc1 | 87.6% (inactive) | 76.5% |
| CCc1ccc(NC(=O)Nc2ccccc2)cc1 | 93.4% (inactive) | 96.9% |
| CCOc1ccc(C(=O)N2CCC(Cc3ccccc3)CC2)cc1 | 122% (inactive) | 75.5% |
| O=C(CSc1nnc(-c2ccccc2)o1)N(CC1CCCO1)c1nc2ccccc2s1 (stereo not given) | 101% (inactive) | 92.8% |
| O=C(COC(=O)c1n[nH]c2ccccc12)Nc1ccc(N2CCOCC2)cc1 | 104% (inactive) | 96.3% |
| Cc1ccc2nc(Nc3ccccc3)cc(C)c2c1 | 75.4% (inactive) | 74.3% |
| COc1ccc(C(C(=O)NC2CCCC2)N(C(=O)c2ccn[nH]2)c2ccc(F)cc2)cc1OC (stereo not given) | 113% (inactive) | 89% |
| CCOC(=O)N1CCC(N2Cc3cccc(C(=O)NC4CCN(Cc5ccccc5)CC4)c3C2=O)CC1 | 92.7% (inactive) | 86.6% |
| O=C(NCCc1ccccc1)c1ccc(C(=O)c2ccccc2)o1 | 99.2% (inactive) | 94.2% |
| COc1cccc2c1OCc1sc3[nH]c(=S)[nH]c(=O)c3c1-2 | 50.5% (inactive) | 32.4% |
| Cc1cc(N2CCCCC2)nc2ccc(NC(=O)CCC(=O)N3CCC(C)CC3)cc12 | 78.9% (inactive) | 78.2% |
| Cc1nc2ccccc2nc(C)c1=NOCC(=O)Nc1ccc(S(=O)(=O)N2CCOCC2)cc1 | 102% (inactive) | 96.4% |
| CCC(CC)NCc1ccc(OC)c(C)c1OC | 74.7% (inactive) | 81.6% |
| CCCCCc1c(C)nc(-c2ccccn2)[nH]c1=O | 1.74% (active) | 1.83% |
| Cc1cnc(C(=O)OCc2cc(=O)n3ccsc3n2)cn1 | 86.6% (inactive) | 101% |
| CC(C)(C)c1ccc(S(=O)(=O)N2CCN(C(=O)c3cc(-c4ccc(Br)cc4)n[nH]3)CC2)cc1 | 99.3% (inactive) | 102% |
| CN(C)c1ccc(Nc2nc3ccccc3nc2NS(=O)(=O)c2cccs2)cc1 | 105% (inactive) | 95.9% |
| CCOC(=O)c1cc2n(c1N)-c1ccccc1C2=O | 85.9% (inactive) | 71.7% |
| O=C(CCCN1C(=O)CSc2ncccc21)N1CCCCC1 | 98.9% (inactive) | 84.5% |
| Cc1ccc(CNC(=O)c2ccc(CS(=O)Cc3cccc(Cl)c3)o2)cc1 (stereo not given) | 116% (inactive) | 82.8% |
| COC(=O)c1ccc(NS(=O)(=O)c2cc(C(=O)OC)n(C)c2)cc1 | 106% (inactive) | 88% |

| SMILES | relative growth | relative growth (measured here: growth at 30 °C) |
| --- | --- | --- |
| CC(Oc1ccccc1)C(=O)NC1CCCCC1 (stereo not given) | 110% (inactive) | 98.3% |
| NC(=O)N/N=C1/C=C(c2ccccc2)C(O)(c2ccccc2)C1 (stereo not given) | 109% (inactive) | 91.3% |
| Cc1cccn2c(=O)cc(CN3CCC(C(=O)N4CCOCC4)CC3)nc12 | 98.4% (inactive) | 88.3% |
| Cc1cc(C)c(NC(=O)C2CC3c4ccccc4C2C2C=CC=CC32)c(C)c1 (stereo not given) | 123% (inactive) | 88.2% |
| CC(=O)OCC(=O)CC12CC3CC(CC(C3)C1)C2 | 83.3% (inactive) | 93.7% |
| Nc1nc(/C(=C/CC(=O)O)C(=O)N[C@@H]2C(=O)N3C(C(=O)O)=CCS[C@H]23)cs1 | -0.72% (active) | -0.64% |
| Nc1cc(C(F)(F)F)ccc1-n1cccn1 | 92.8% (inactive) | 95.4% |
| O=C(N/C=C/c1ccsc1)Nc1cc(C(F)(F)F)cc(C(F)(F)F)c1 | -2.07% (active) | -0.58% |
| CC(C)Oc1ccc(C(=O)Nc2ccnn2C2CCCCC2)cc1 | 105% (inactive) | 98.1% |
| O=C(Oc1ccc(Cl)cc1)c1csc(C2COc3ccccc3O2)n1 (stereo not given) | 92.8% (inactive) | 92.7% |
| CC(=O)Nc1ccc2c(c1)CN(C1CCCCC1)CO2 | 90.6% (inactive) | 87.6% |
| CCOC(=O)c1cnc2c(F)cc(F)cc2c1N1CCOCC1 | 118% (inactive) | 104% |
| CN(C)S(=O)(=O)c1ccc(C(=O)Nc2nnc(C3CC3)o2)cc1 | 78.8% (inactive) | 59.5% |
| C/C=C/c1ccc(OCC(=O)OC(C)C(N)=O)c(OC)c1 (stereo not given) | 71.1% (inactive) | 88.7% |
| CC1CC(C)CN(C(=O)C(C)n2sc3ccccc3c2=O)C1 (stereo not given) | 120% (inactive) | 95.8% |
| Cc1ccc(S(=O)(=O)N(C)c2ccc(OCC(=O)N3CCN(c4ncccn4)CC3)cc2)cc1 | 105% (inactive) | 95.7% |
| CCc1ccc(CNC(=O)c2ccc(CS(=O)c3ccc(Br)cc3)o2)cc1 (stereo not given) | 19.5% (active) | 45.9% |
| Cc1cc2oc(=O)cc(Cn3nnc(-c4ccc(F)cc4)n3)c2cc1C | 84.4% (inactive) | 95.6% |
| CCn1c(SCc2c(C)noc2C)nc2cc(S(=O)(=O)N3CCOCC3)ccc21 | 63.8% (inactive) | 94% |
| Cc1ccc(-c2nc3ccccn3c2Nc2c(C)cccc2C)o1 | 1.59% (active) | 1.66% |
| N#C/C(=C\c1ccccc1F)c1ccccc1 | 110% (inactive) | 92.3% |
| Cc1ccc2nc(CN3CCc4sccc4C3c3cccs3)cn2c1 (stereo not given) | 0.12% (active) | -0.28% |
| O=C(Nc1ccccc1)Nc1ccc(Cl)c(Cl)c1 | 2.14% (active) | 2.42% |
| Cc1cc(NC(=O)c2cc3ccc4cccnc4c3[nH]2)no1 | 108% (inactive) | 92.6% |

| SMILES | relative growth | relative growth (measured here: growth at 30 °C) |
| --- | --- | --- |
| CCOc1ccc(C(=O)NN)cc1 | 77.2% (inactive) | 80.8% |
| COC(=O)c1ccc2c(c1)NC(=O)C(C)N2 (stereo not given) | 95.5% (inactive) | 65.5% |
| COCCNc1ncnc2c1sc1nc(N3CCOCC3)c3c(c12)CCC3 | 111% (inactive) | 88.7% |
| CCOC(=O)c1oc2ccccc2c1N=Cc1c(O)n(CC)c(=S)n(CC)c1=O | 99% (inactive) | 93.3% |
| CC1=Nc2c(ccc3cccnc23)C1(C)C | 3.05% (active) | 2.08% |
| CS(=O)(=O)c1ccc(-c2nnc(NC(=O)c3ccc4c(c3)OCCO4)o2)cc1 | 84.8% (inactive) | 85.3% |
| CCOC(=O)C1=C(C)Nc2[nH]c(=O)[nH]c(=O)c2C1c1ccccc1 (stereo not given) | 94.1% (inactive) | 92.8% |
| CC(Oc1ccccc1)C(=O)N[C@@H]1C(=O)N2[C@@H]1SC(C)(C)[C@@H]2C(=O)O (stereo not given in full) | -1.13% (active) | -0.8% |
| C=CCn1c(SCC(=O)Nc2sc(C(=O)OC)c(C)c2C(=O)OC)nc2ccccc21 | 103% (inactive) | 90.4% |
| CC1Cc2ccccc2N1c1ccc2ccccc2n1 (stereo not given) | 94.3% (inactive) | 99.6% |
| COc1ccc(/C=C/C(=O)N2CCCC2)cc1OC | 81.4% (inactive) | 88.8% |
| FC(F)(F)c1cc(-c2ccc(Br)cc2)n[nH]1 | 8.64% (active) | 4.24% |
| NC(=O)c1ncoc1-c1cccc(Cl)c1 | 108% (inactive) | 76% |
| CCCNS(=O)(=O)c1ccc(N2CCCCS2(=O)=O)cc1 | 101% (inactive) | 93.7% |
| CCn1c(CCl)nc2cc(C(=O)O)ccc21 | 119% (inactive) | 82.3% |
| O=C(CSc1nc2ccsc2c(=O)n1Cc1ccccn1)Nc1nccs1 | 94% (inactive) | 87.2% |
| CCc1ccc2[nH]c(=O)c(CN(Cc3ccco3)C(=S)NCC(C)C)cc2c1 | 84% (inactive) | 74.7% |
| COC(=O)CN1C(=O)CSc2ccc(S(=O)(=O)Nc3cc(C)ccc3C)cc21 | 112% (inactive) | 94% |
| Oc1ccc(SSc2ccc(O)cc2)cc1 | 3.56% (active) | 3.94% |
| CC(=O)Oc1ccc(OC(C)=O)c2c1C1C=CC2CC1 | 105% (inactive) | 99.4% |
| CCCOc1c(Br)cc(C(=O)O)cc1OC | 90.2% (inactive) | 101% |
| O=C(CSc1ccccn1)Nc1cc(C(F)(F)F)cc(C(F)(F)F)c1 | 112% (inactive) | 86.3% |
